{"source": "PubChem BioAssay (EPA / NIEHS)", "key": {"[1]": {"assay": "CCTE_Shafer_MEA_dev_firing_rate_mean: CCTE's Neural Network Formation Assay for Mean Firing Rate, Shafer Lab (AID 2284031)", "summary_of_the_method": "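Extracellular spike frequency, AUC over DIV 5–12 recordings, in rat cortical neuron MEA cultures dosed from plating; loss direction vs DMSO.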"}, "[2]": {"assay": "CCTE_Shafer_MEA_dev_active_electrodes_number: CCTE's Neural Network Formation Assay for Number of Active Electrodes, Shafer Lab (AID 2284040; active = hit-call score of the fitted dose curve at least 0.9, where 1 is the maximum)", "summary_of_the_method": "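Developing rat cortical networks on MEAs, exposed DIV 0–12. Value is the AUC of active-electrode counts (≥5 spikes/min) from days 5, 7, 9, 12, relative to DMSO.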"}, "[3]": {"assay": "CCTE_Shafer_MEA_dev_burst_rate: CCTE's Neural Network Formation Assay for Burst Rate, Shafer Lab (AID 2284042)", "summary_of_the_method": "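Developmental network assay measuring how 12-day exposure of rat cortical neuron cultures alters bursting on extracellular MEA recordings. Values are AUC of well-mean burst rate across four recording days, relative to DMSO vehicle.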"}, "[4]": {"assay": "CCTE_Shafer_MEA_dev_bursting_electrodes_number: CCTE's Neural Network Formation Assay for Number of Bursting Electrodes, Shafer Lab (AID 2284043; active = hit-call score of the fitted dose curve at least 0.9, where 1 is the maximum)", "summary_of_the_method": "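Number of electrodes reaching ≥1 burst every 2 min was recorded at DIV 5, 7, 9 and 12 and collapsed as trapezoidal area under the curve. Cultures were rat cortical neurons on MEA plates, dosed continuously from plating with medium and treatment refreshed on DIV 5 and 9.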"}, "[5]": {"assay": "CCTE_Shafer_MEA_dev_burst_duration_mean: CCTE's Neural Network Formation Assay for Mean Burst Duration, Shafer Lab (AID 2284045)", "summary_of_the_method": "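Mean single-electrode burst duration (first to last spike), averaged over bursting electrodes per well, then integrated as area-under-curve across recordings at days 5, 7, 9 and 12. Rat cortical cultures on MEAs, compound present from plating, refreshed at feeds.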"}, "[6]": {"assay": "CCTE_Shafer_MEA_dev_inter_network_spike_interval_mean: CCTE's Neural Network Formation Assay for Mean Inter-network Spike Interval, Shafer Lab (AID 2284047)", "summary_of_the_method": "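Compound was given at plating to primary rat cortical neurons and renewed with full medium changes on DIV 5 and 9. Extracellular activity was recorded on days 5, 7, 9, 12; AUC values were fitted for loss relative to DMSO control.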"}, "[7]": {"assay": "CCTE_Shafer_MEA_dev_network_spike_number: CCTE's Neural Network Formation Assay for Number of Network Spikes, Shafer Lab (AID 2284048)", "summary_of_the_method": "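Number of network spikes (coordinated firing across electrodes) recorded on days 5, 7, 9 and 12 and summarised as area under the curve. Rat cortical cultures on MEA, continuous compound exposure with full medium/treatment exchange at DIV 5 and 9.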"}, "[8]": {"assay": "CCTE_Shafer_MEA_dev_network_spike_peak: CCTE's Neural Network Formation Assay for Mean Number of Electrodes in Network Spike, Shafer Lab (AID 2284049);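 note: fitted for loss of signal meaning fewer electrodes in network spikes than DMSO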", "summary_of_the_method": "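Rat cortical primary culture, 1.5 x 10^5 cells/well, 48-well MEA (16 electrodes/well). Dosing day 0 through DIV 12, full media/compound exchange DIV 5, 9. AxIS adaptive spike detection; AUC over days 5/7/9/12; loss-of-signal vs DMSO.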"}, "[9]": {"assay": "CCTE_Shafer_MEA_dev_spike_duration_mean: CCTE's Neural Network Formation Assay for Mean Spike Duration, Shafer Lab (AID 2284051)", "summary_of_the_method": "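With DMSO as baseline, loss of mean network spike duration was scored from extracellular recordings of rat cortical neurons on MEA plates. Exposure spanned plating to DIV 12; the four recording days were collapsed into one AUC value.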"}, "[10]": {"assay": "CCTE_Shafer_MEA_dev_network_spike_duration_std: CCTE's Neural Network Formation Assay for Standard Deviation of Network Spike Duration, Shafer Lab (AID 2284052);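 note: hits are decreases in network spike duration SD versus DMSO vehicle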", "summary_of_the_method": "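Developing networks of rat cortical neurons were exposed over twelve days in vitro on 48-well MEA plates. Trapezoidal AUC of recordings (DIV 5–12) was analysed for signal loss relative to DMSO vehicle.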"}, "[11]": {"assay": "CCTE_Shafer_MEA_dev_per_network_spike_spike_number_mean: CCTE's Neural Network Formation Assay for Mean Number of Spikes in a Network Spike, Shafer Lab (AID 2284053)", "summary_of_the_method": "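First, rat cortical cells (1.5 x 10^5/well) were seeded onto MEA wells; second, dosing began at plating and was refreshed on DIV 5 and 9; finally, network-spike spike counts across DIV 5–12 were summarized as AUC.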"}, "[12]": {"assay": "CCTE_Shafer_MEA_dev_per_network_spike_spike_percent: CCTE's Neural Network Formation Assay for Percent of Spikes in a Network Spike, Shafer Lab (AID 2284054)", "summary_of_the_method": "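Metric: fraction of spikes falling in a 0.05 s window at network-spike peaks. Recordings were made on days 5, 7, 9 and 12 and collapsed by trapezoidal AUC. Cultures were rat cortical neurons on MEA plates, dosed continuously from plating, re-dosed at media changes.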"}, "[13]": {"assay": "CCTE_Shafer_MEA_dev_LDH: CCTE's Lactate Dehydrogenase Assay for Cytotoxicity in the Neural Network Formation Assay, Shafer Lab (AID 2284068; active = hit-call score of the fitted dose curve at least 0.9, where 1 is the maximum)", "summary_of_the_method": "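Developing rat cortical networks on MEA plates are exposed to compound for 12 days from plating. LDH activity is measured spectrophotometrically, with DMSO as baseline.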"}, "[14]": {"assay": "CCTE_Shafer_MEA_dev_AB: CCTE's Alamar Blue Assay for Cytotoxicity in the Neural Network Formation Assay, Shafer Lab (AID 2284083; active = hit-call score of the fitted dose curve at least 0.9, where 1 is the maximum;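 note: resazurin reduction fluorescence as viability of cultured neurons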)", "summary_of_the_method": "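Cytotoxicity companion to the developmental MEA: primary rat cortical neurons, 12-day exposure starting day 0, compound refreshed DIV 5 and 9; resazurin fluorescence, fitted against DMSO vehicle.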"}, "[15]": {"assay": "CCTE_Shafer_MEA_dev_mutual_information_norm: CCTE's Neural Network Formation Assay for Mutual Information Normalization, Shafer Lab (AID 2284091)", "summary_of_the_method": "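Shared information across electrodes, tracked on days 5, 7, 9 and 12 of network development and collapsed as trapezoidal area under the curve. Rat cortical cultures were treated continuously from plating, with treatment renewed at feeds on DIV 5 and 9; DMSO baseline, negative-direction fit.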"}, "[16]": {"assay": "CCTE_Shafer_MEA_dev_correlation_coefficient_mean: CCTE's Neural Network Formation Assay for Mean Correlation Coefficient, Shafer Lab (AID 2284093)", "summary_of_the_method": "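Extracellular firing from rat cortical networks on 48-well MEAs, DMSO-referenced, negative fitting direction. Compound present from plating to DIV12; mean pairwise correlation per well integrated over DIV5–12 recordings by trapezoidal AUC.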"}, "[17]": {"assay": "UKN2_HCS_IMR90_neural_migration: University of Konstanz (UKN) Leist Lab Neural Crest Cell Migration Assay in human induced IMR90 Pluripotent Stem Cells (UKN2) (AID 2284204)", "conditions": "actives raise or lower the signal", "summary_of_the_method": "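High-content imaging of calcein-AM and Hoechst stained cells quantifies migration into a stopper-defined gap after 24 h compound exposure. Neural crest cells from IMR90 iPSC migrated 24 h in EGF/FGF N2-S medium before dosing; DMSO baseline.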"}, "[18]": {"assay": "IUF_NPC1b_proliferation_BrdU_72hr: Leibniz Research Institute for Environmental Medicine (IUF) 72-hour Neural Progenitor Cell Bromodeoxyuridine (BrdU) Proliferation Assay (NPC1b) (AID 2284207)", "summary_of_the_method": "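Human fetal cortex-derived (GW 16-19) neural progenitor spheres, 0.25-0.35 mm, one per well in EGF/FGF proliferation medium, exposed to compound for 72 h at 37C, pH 7.2-7.6. BrdU incorporation over the final 16 h read by luminescence ELISA, relative to DMSO.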"}, "[19]": {"assay": "IUF_NPC1a_proliferation_area_72hr: Leibniz Research Institute for Environmental Medicine (IUF) 72-hour Neural Progenitor Cell Proliferation Area Assay (NPC1a) (AID 2284208)", "summary_of_the_method": "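Spheres of 0.3 mm are plated singly in growth-factor medium and exposed from day 0. After three days at 37C and 5% CO2, sphere area is measured by phase contrast imaging, with activity referenced to DMSO.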"}, "[20]": {"assay": "IUF_NPC1_viability_72hr: Viability Assessment at 72 hours in the Leibniz Research Institute for Environmental Medicine (IUF) Neural Progenitor Cell Proliferation Assay (NPC1) (AID 2284209)", "summary_of_the_method": "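Three-day continuous exposure of human neural progenitor spheres under EGF/FGF-driven proliferation; cell viability scored by alamar blue signal versus DMSO.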"}, "[21]": {"assay": "CCTE_Mundy_HCI_Cortical_Synap_Neur_Matur_NeuriteSpotCountPerNeuriteLength: CCTE's Synaptogenesis and Neurite Maturation Assay in rat cortical cells for Neurite Spot Count per Neurite Length, Mundy Lab (AID 2284210)", "summary_of_the_method": "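Synaptophysin spots per unit neurite length, measured by automated imaging of MAP2/synaptophysin/Hoechst-stained neurons. Cultures from rat cortex received chemical at DIV 7 with media change through DIV 12; glial growth arrested by AraC at DIV 5; DMSO baseline.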"}}, "note": "Records with an inconclusive call do not appear. Activity calls are given as the source filed them. Rule for the calls, unless noted: active = hit-call score of the fitted dose curve at least 0.9, where 1 is the maximum; inactive = score below 0.9.", "data": [{"smiles": "CCOP(=O)(OCC)SCSC(C)(C)C", "values": [{"measurement": "outcome", "setting": "[1]", "value": "inactive"}, {"measurement": "AC50", "setting": "[2]", "value": "16.2 µM (active)"}, {"measurement": "outcome", "setting": "[3]", "value": "inactive"}, {"measurement": "AC50", "setting": "[4]", "value": "9.83 µM (active)"}, {"measurement": "outcome", "setting": "[5]", "value": "inactive"}, {"measurement": "outcome", "setting": "[6]", "value": "inactive"}, {"measurement": "outcome", "setting": "[7]", "value": "inactive"}, {"measurement": "AC50", "setting": "[8]", "value": "49.5 µM (active)"}, {"measurement": "outcome", "setting": "[9]", "value": "inactive"}, {"measurement": "outcome", "setting": "[10]", "value": "inactive"}, {"measurement": "outcome", "setting": "[11]", "value": "inactive"}, {"measurement": "outcome", "setting": "[12]", "value": "inactive"}, {"measurement": "AC50", "setting": "[13]", "value": "49.5 µM (active)"}, {"measurement": "AC50", "setting": "[14]", "value": "90.6 µM (active)"}, {"measurement": "outcome", "setting": "[15]", "value": "inactive"}, {"measurement": "outcome", "setting": "[16]", "value": "inactive"}, {"measurement": "outcome", "setting": "[17]", "value": "inactive"}, {"measurement": "outcome", "setting": "[18]", "value": "inactive"}, {"measurement": "outcome", "setting": "[19]", "value": "inactive"}, {"measurement": "outcome", "setting": "[20]", "value": "inactive"}, {"measurement": "outcome", "setting": "[21]", "value": "inactive"}]}]}
